Bioassay records: PubChem BioAssay, Emory University Molecular Libraries Screening Center
14-3-3 PPI: modulators of 14-3-3 gamma protein binding, primary screen, biochemical, fluorescence polarization; hit rate 0.19% among 160,000; FP, 14-3-3gamma / TMR-pS259-Raf peptide binding; inhibition, % at 40 µM; AID 422, 2006; in the data active = inhibition above about 30%;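 note: 0% = protein plus tracer without compound and 100% = blank with tracer alone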
Target sequence (P61981 whole entry, looked up): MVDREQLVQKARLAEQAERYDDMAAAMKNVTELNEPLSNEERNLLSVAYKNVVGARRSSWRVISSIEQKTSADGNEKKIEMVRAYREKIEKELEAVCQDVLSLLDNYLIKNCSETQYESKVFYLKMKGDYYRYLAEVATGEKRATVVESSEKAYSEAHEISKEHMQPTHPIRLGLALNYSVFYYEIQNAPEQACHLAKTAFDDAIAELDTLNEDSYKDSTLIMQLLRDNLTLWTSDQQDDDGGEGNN
An asterisk follows results filed as active; ! = not confirmed by another sample. The full list was thinned out, with hits kept by preference.

SMILES	14-3-3 PPI
NCCC(=O)N1CCOCCOCCOCCOCC1	1
CCCOc1ccc(/C(O)=C2/C(=O)C(=O)N(CCN(C)C)C2c2ccc(O)c(OC)c2)cc1 (stereo not drawn)	-1
CSc1cccc(NS(=O)(=O)c2ccc3[nH]cc(C(=O)NCCc4ccc(C)cc4)c(=O)c3c2)c1	-14
CC(O)C(NCCC(=O)c1ccc(Cl)cc1)C(=O)O (stereo not drawn)	-1
NC(=O)c1c(NC(=O)c2ccccc2Cl)sc2c1CCCC2	4
O=C(O)C1Cc2c([nH]c3ccccc23)C(c2ccccc2[N+](=O)[O-])N1 (stereo not drawn)	53*
Cc1ccccc1-c1nc2cc(N=Cc3cc(Cl)cc([N+](=O)[O-])c3O)ccc2o1	-6
Cc1ccc(OCC(=O)N2CCN(C(=O)c3ccc(F)cc3)CC2)cc1	4
Cc1ccc(N=Cc2ccccc2O)c(C(=O)c2ccccc2)c1	-2
CCCN(CCC)CCNS(=O)(=O)c1cccc2cccnc12	-8
O=C(C1CC1)N1CCc2cc(S(=O)(=O)N3CCN(Cc4ccc5c(c4)OCO5)CC3)ccc21	-7
CC1=CC(C#N)(C#N)C(C#N)(C#N)C(c2ccccc2)N1 (stereo not drawn)	73*
Oc1ccc2ccccc2c1C=Nc1nc2c(s1)CCCC2	36*
NC(=O)c1ccc(N2CCCCC2)c(N2C(=O)CCC2=O)c1	-1
CCCCCCCNc1c([N+](=O)[O-])ccc2nonc12	-13
COc1ccccc1-n1nnnc1SCc1ccccc1	-2
CN(C(=O)CCSc1nc(-c2ccc3c(c2)OCO3)cc(C(F)(F)F)n1)C1CCCCC1	2
O=C1c2cccc3c(Nc4ccccc4)ccc(c23)C(=O)N1c1ccccc1	-9
Cn1c(=O)cc2c3c(c(N4CCOCC4)ccc31)C(=O)c1ccccc1-2	33*
CCSc1nnc2c(n1)OC(c1ccc(C(=O)O)cc1)Nc1ccccc1-2 (stereo not drawn)	3
CSc1nnc2c3cc(F)ccc3n(Cc3ccccc3)c2n1	113*
O=C(CCn1c(=S)[nH]c2ccsc2c1=O)NCCC1=CCCCC1	-8
C=CCn1c(C(C)NC(=O)c2cc(OC)c(OC)c(OC)c2)nc2ccccc21 (stereo not drawn)	-1
CSc1nnc2c(n1)OC(C1CC=C(C)CC1C)Nc1ccc(Br)cc1-2 (stereo not drawn)	-156
CC(C)(C)NC(=O)CSc1nsc(SCC(=O)NC(C)(C)C)c1C#N	-1
SMILES	14-3-3 PPI
CC1CCN(C(=O)c2c[nH]c3ccc(S(=O)(=O)N4CCCCC4c4cccnc4)cc3c2=O)CC1 (stereo not drawn)	-1
O=C1C2C3C=CC(C2C(=O)N1c1ccccc1)C1C2C(=O)N(c4ccccc4)C(=O)C2C31 (stereo not drawn)	-3
CCCSc1nnc2c(n1)OC(c1cccs1)Nc1ccc(Br)cc1-2 (stereo not drawn)	-26
Oc1ccc(Cl)cc1N=Cc1ccc(OCc2ccccc2)cc1	-7
COc1ccc(OC)c(NC(=O)C2=C(C)NC(=S)NC2c2ccccc2OC)c1 (stereo not drawn)	-5
Cc1cccc(C2Nc3ccccc3-c3nnc(SCc4ccccc4F)nc3O2)n1 (stereo not drawn)	22
CCOC(=O)C1=C(c2ccccc2)N(C)C(=O)NC1c1ccc2c(c1)OCO2 (stereo not drawn)	-6
CCn1cc(C(=O)NCc2ccccn2)c(=O)c2cc(S(=O)(=O)N3CCCCC3)ccc21	119*
CC1=C(C(=O)OCCc2ccccc2)C(c2ccccc2C(F)(F)F)C2=C(CCCC2=O)N1 (stereo not drawn)	-10
COc1nc(-c2ccccc2Cl)c2cc(Br)ccc2n1	-12
COCCn1c(N2CCCCCC2)nc2c1c(=O)[nH]c(=O)n2C	8
Cc1ccc(S(=O)(=O)N2CCCC2C(=O)O)cc1 (stereo not drawn)	53*!
CCC1CCCCN1CCNC(=O)c1ccc2c(=O)[nH]c3c(C(=O)NC4CCCC4)sc(=S)n3c2c1 (stereo not drawn)	-9
COc1cccc(CNC(=O)c2ccc(CNS(=O)(=O)c3ccc(C)cc3)cc2)c1	34*
CCOc1ccc(-c2n[nH]c3c2C(c2ccccc2)N(c2ccc(Br)cc2)C3=O)cc1 (stereo not drawn)	134*
CC(C)NC(=O)c1cc(-c2ccc(F)cc2)on1	-2
Cc1cccc(Oc2cc([N+](=O)[O-])cc3c2C(=O)Nc2ccccc2O3)c1	-83
CCC(=O)N1CCc2cc(Br)cc(S(=O)(=O)NCc3ccc(C)o3)c21	-9
Cc1ccc(C=Nc2sc3c(c2C#N)CCC3)cc1	-31
Oc1c(I)cccc1C=Nc1ccc2oc(-c3cccc(I)c3)nc2c1	-40
COC(=O)c1c(NC(=O)c2ccc(F)cc2)sc2c1CCCC2	10
O=C(O)C1Cc2c([nH]c3ccccc23)CN1 (stereo not drawn)	-2
COC(=O)c1cc(-c2ccc(OCc3ccccc3)c(OC)c2)no1	-3
NC(=O)c1cc(N)ccc1N1CCCC1	31*
Cc1ccc(C2CC(=O)C3=C(C2)Nc2ccccc2NC3c2cccnc2)cc1 (stereo not drawn)	-7
COc1ccc2c(c1)CCc1sc(N=Cc3ccc(C)o3)nc1-2	-2
O=c1oc2cc3occ(-c4ccc(F)cc4)c3cc2c2c1CCC2	-8
CCOC(=O)C1=C(C)NC(C)=C(C(=O)OC)C1c1cccc([N+](=O)[O-])c1 (stereo not drawn)	0
